PubChem BioAssay (NCI)
Several values for one entry are separate records, joined by “and”; a condition that tells them apart may be missing. Equal entries are not always repeated. About 83,000 compounds went through this panel and 20% of them were active in at least one assay; those are over-represented in the sample as a whole.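 96-well plates, one dose, 48 hours. Percent growth reported; active if below 10.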 Activity calls are given as the source filed them.

Columns and labels:
Test in all cases: NCI-60 one-dose screen, 48 h (100 = growth as untreated, 0 = no growth, -100 = all killed)
MOLT-4 leukemia = details: 10 µM
SR leukemia = details: 10 µM
RPMI-8226 leukemia = details: 10 µM
OVCAR-5 ovarian = details: 10 µM
OVCAR-4 ovarian = details: 10 µM
SK-OV-3 ovarian = details: 10 µM
IGROV1 ovarian = details: 10 µM
OVCAR-3 ovarian = details: 10 µM
NCI/ADR-RES ovarian = details: 10 µM
T-47D breast = details: 10 µM
BT-549 breast = details: 10 µM
MDA-MB-435 melanoma = details: 10 µM
SW-620 colon = details: 10 µM
HCT-116 colon = details: 10 µM
KM12 colon = details: 10 µM
OVCAR-8 ovarian = details: 10 µM
HS 578T breast = details: 10 µM
HCC-2998 colon = details: 10 µM
MCF7 breast = test system: MCF7 breast

Measured: growth

CC[C@@H](C)[C@@H]1NC(=O)C(NC(=O)C(CC(C)C)N(C)C(=O)C2CCCN2C(=O)C(C)O)C(C)OC(=O)C(Cc2ccc(OC)cc2)N(C)C(=O)C2CCCN2C(=O)C(CC(C)C)NC(=O)C(C)C(=O)C(C(C)C)OC(=O)C[C@H]1O (some centres not stated)
active: MOLT-4 leukemia -15.8% | SR leukemia 1.46% | RPMI-8226 leukemia -27.5% | OVCAR-5 ovarian -71.8% | OVCAR-4 ovarian -30.8% | SK-OV-3 ovarian -38.5% | IGROV1 ovarian -40.4% | OVCAR-3 ovarian -39.6% | NCI/ADR-RES ovarian -43.2% | T-47D breast -32.5% | BT-549 breast -74.2% | MDA-MB-435 melanoma -91.8% | SW-620 colon -45.5% | HCT-116 colon -28.8% | KM12 colon -49.8%

CCOP(=O)(OCC)/C(C#N)=C/c1ccc(Br)cc1
inactive: MOLT-4 leukemia 92% | RPMI-8226 leukemia 54.9% | OVCAR-8 ovarian 100% | OVCAR-5 ovarian 90.7% | OVCAR-4 ovarian 98.4% | SK-OV-3 ovarian 97.4% | HS 578T breast 100% | NCI/ADR-RES ovarian 107% | T-47D breast 90.8% | MDA-MB-435 melanoma 104% | SW-620 colon 105% | HCT-116 colon 101% | HCC-2998 colon 102%

CC(C)(C)OOC(=O)/C=C\C(=O)OOC(C)(C)C
inactive: MOLT-4 leukemia 107% | SR leukemia 93.5% | RPMI-8226 leukemia 112% | OVCAR-8 ovarian 97.4% | OVCAR-5 ovarian 99.3% | OVCAR-4 ovarian 104% | SK-OV-3 ovarian 108% | HS 578T breast 113% | NCI/ADR-RES ovarian 109% | T-47D breast 101% | BT-549 breast 104% | MDA-MB-435 melanoma 119% | SW-620 colon 98.7% | MCF7 breast; 10 µM unless noted 98.7% | HCT-116 colon 106% | HCC-2998 colon 104% | KM12 colon 94.6%

O=C1C=Cc2ccccc2C1=O
active: MDA-MB-435 melanoma 5.35%
inactive: MOLT-4 leukemia 95.2% | SR leukemia 61.8% | RPMI-8226 leukemia 93.6% | OVCAR-8 ovarian 87.9% | OVCAR-5 ovarian 120% | SK-OV-3 ovarian 71.9% | IGROV1 ovarian 77.7% | HS 578T breast 90.9% | NCI/ADR-RES ovarian 93.8% | T-47D breast 97.2% | SW-620 colon 50.5% | HCT-116 colon 87.7% | HCC-2998 colon 112% | KM12 colon 110%

COC12C(COC(N)=O)C3=C(C(=O)C(C)=C(N)C3=O)N1CC1C2N1C (configuration not stated)
active: MOLT-4 leukemia 7.02% | SR leukemia 4.38% | HCC-2998 colon -4.28%
inactive: RPMI-8226 leukemia 51.7% | OVCAR-5 ovarian 67.5% | OVCAR-4 ovarian 70.5% | SK-OV-3 ovarian 54.7% | IGROV1 ovarian 24.4% | HS 578T breast 67.1% | NCI/ADR-RES ovarian 66.9% | T-47D breast 52.8% | BT-549 breast 60% | MDA-MB-435 melanoma 68.6% | SW-620 colon 36.8% | HCT-116 colon 44.3% | KM12 colon 64.2%

CC1CCC2(OC1)OC1C(O)C3C4CCC5CC(OC6OC(CO)C(OC7OC(CO)C(O)C(OC8OCC(O)C(O)C8O)C7OC7OC(CO)C(O)C(OC8OC(CO)C(O)C(O)C8O)C7O)C(O)C6O)C(O)CC5(C)C4CCC3(C)C1C2C (configuration not stated)
inactive: MOLT-4 leukemia 28.8% | T-47D breast 50.1% | MDA-MB-435 melanoma 47.5% | SW-620 colon 51.2%
active: SR leukemia 9.36% | RPMI-8226 leukemia -47.1% | OVCAR-5 ovarian -62.6% | OVCAR-4 ovarian -66.7% | SK-OV-3 ovarian -35.8% | IGROV1 ovarian -47.7% | NCI/ADR-RES ovarian -59.4% | BT-549 breast -74.8% | MCF7 breast; 10 µM -34% | MCF7 breast; 100 µM -84.7% and -85.4% | HCT-116 colon -72%

S=C=NCCc1ccccc1
inactive: MOLT-4 leukemia 53.4% | OVCAR-5 ovarian 33.2% | OVCAR-4 ovarian 69.5% | SK-OV-3 ovarian 122% | IGROV1 ovarian 44.1% | OVCAR-3 ovarian 72% | NCI/ADR-RES ovarian 21.4% | T-47D breast 40.4% | MDA-MB-435 melanoma 66.4% | SW-620 colon 56% | HCT-116 colon 27.1%
active: SR leukemia 6.81% | RPMI-8226 leukemia -18.9% | BT-549 breast -20.2%

CC(C)C1(NC(=O)C2CC3c4cccc5[nH]cc(c45)CC3N(C)C2)OC2(O)C3CCCN3C(=O)C(Cc3ccccc3)N2C1=O (configuration not stated)
inactive: MOLT-4 leukemia 65.8% | SR leukemia 87.8% | RPMI-8226 leukemia 108% | OVCAR-5 ovarian 72.2% | OVCAR-4 ovarian 70.9% | SK-OV-3 ovarian 116% | IGROV1 ovarian 108% | HS 578T breast 99.5% | NCI/ADR-RES ovarian 102% | T-47D breast 103% | BT-549 breast 91.4% | MDA-MB-435 melanoma 102% | SW-620 colon 103% | HCT-116 colon 95.8% | HCC-2998 colon 105% | KM12 colon 106%

CC[C@@]1(O)C[C@H](OC2CC(N(C)C)C(O)C(C)O2)c2c(cc3c(c2O)C(=O)c2c(O)ccc(O)c2C3=O)[C@H]1C(=O)OC (some centres not stated)
active: MOLT-4 leukemia -19.5% | SR leukemia -18.2% | RPMI-8226 leukemia -32.6% | OVCAR-5 ovarian -87% | OVCAR-4 ovarian -44.2% | SK-OV-3 ovarian -68.9% | IGROV1 ovarian -68.3% | NCI/ADR-RES ovarian -64.1% | T-47D breast -42% | BT-549 breast -80.2% | MDA-MB-435 melanoma -95.7% | SW-620 colon -90.5% | MCF7 breast; 10 µM unless noted -39.6% | HCT-116 colon -70.5% | KM12 colon -58.1%

O=[N+]([O-])c1cc[n+]([O-])c2ccccc12
active: MOLT-4 leukemia 3.5% | RPMI-8226 leukemia -7.21% | OVCAR-8 ovarian -31.1% | OVCAR-5 ovarian -13.7% | OVCAR-4 ovarian -99.6% | SK-OV-3 ovarian -18.4% | IGROV1 ovarian -24.3% | NCI/ADR-RES ovarian -55.1% | T-47D breast -20.5% | BT-549 breast -65.9% | MDA-MB-435 melanoma -70.7% | SW-620 colon -69.3% | MCF7 breast; 10 µM unless noted -16.7% | HCT-116 colon -71.2% | HCC-2998 colon -94.5%
inactive: HS 578T breast 18.7%
